Test results published in the supplement of paper PMC7411054.
Counter-ions that a name gives are not always drawn.

Columns and labels:
Assay in all cases: lowest phenotypically active concentration; higher = less potent
Details in all cases: treatment time: 24 h
HepG2-ACTB-RAB5A = tested on: HepG2-ACTB-RAB5A
In short: (§1)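 Live-cell features were measured per well and normalised to solvent control wells after fifteen gene-edited A549, HepG2 and WPMY1 reporter lines had been treated for 24 h at 0.3, 1, 3 or 9 µM in four wells each. A condition was deviating when ≥3 of 4 wells sat beyond the 95th percentile of control Euclidean distances. It was reproducible when the median replicate Pearson correlation exceeded the 95th percentile of non-replicates. Phenotypic activity demanded both.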

HepG2-CANX-COX4 = tested on: HepG2-CANX-COX4
In short: as §1

HepG2-GM130-SQSTM1 = tested on: HepG2-GM130-SQSTM1
In short: as §1

HepG2-TP53BP1-CLTA = tested on: HepG2-TP53BP1-CLTA
In short: as §1

HepG2-TUBA1B-RELA = tested on: HepG2-TUBA1B-RELA
In short: as §1

WPMY1-ACTB-RAB5A = tested on: WPMY1-ACTB-RAB5A
In short: as §1

WPMY1-CANX-COX4 = tested on: WPMY1-CANX-COX4
In short: as §1

WPMY1-GM130-SQSTM1 = tested on: WPMY1-GM130-SQSTM1
In short: as §1

WPMY1-TP53BP1-CLTA = tested on: WPMY1-TP53BP1-CLTA
In short: as §1

WPMY1-TUBA1B-RELA = tested on: WPMY1-TUBA1B-RELA
In short: as §1

Measured: lowest phenotypically active concentration

O=C1Cc2c([nH]c3ccc(Br)cc23)-c2ccccc2N1 [Kenpaullone]
3 µM: HepG2-ACTB-RAB5A | HepG2-GM130-SQSTM1 | HepG2-TP53BP1-CLTA | WPMY1-TUBA1B-RELA
1 µM: all other assays above

CON(C)C(=O)N1N=C(c2cc(F)ccc2F)S[C@@]1(CCCN)c1ccccc1 [ARRY 520 trifluoroacetate]
≤ 0.3 µM: all assays above

CC(=C/[C@@H](C)C(=O)c1ccc(N(C)C)cc1)/C=C/C(=O)NO [Trichostatin A]
≤ 0.3 µM: all assays above

COc1cc(/C=C/C(=O)N2CCC=CC2=O)cc(OC)c1OC [Piperlongumine]
9 µM: HepG2-TP53BP1-CLTA | WPMY1-ACTB-RAB5A | WPMY1-CANX-COX4 | WPMY1-TP53BP1-CLTA | WPMY1-TUBA1B-RELA
3 µM: all other assays above

CN1c2ccccc2C(=O)N2CCc3c([nH]c4ccccc34)[C@H]21 [Evodiamine]
3 µM: HepG2-CANX-COX4 | HepG2-GM130-SQSTM1 | HepG2-TP53BP1-CLTA | HepG2-TUBA1B-RELA
1 µM: all other assays above

CN[C@H]1CC[C@@H](c2ccc(Cl)c(Cl)c2)c2ccccc21 [sertraline]
9 µM: HepG2-CANX-COX4
3 µM: all other assays above

C[C@H]1[C@H]2CC[C@H]3[C@@H]4CC=C5C[C@@H](N(C)C)CC[C@]5(C)[C@H]4CC[C@]23CN1C [Conessine]
1 µM: HepG2-TP53BP1-CLTA | WPMY1-GM130-SQSTM1
3 µM: HepG2-GM130-SQSTM1 | HepG2-TUBA1B-RELA | WPMY1-CANX-COX4 | WPMY1-TP53BP1-CLTA
9 µM: all other assays above

CCC(=O)N1CCN(c2ccc(-n3c(=O)ccc4cnc5ccc(-c6cnc7ccccc7c6)cc5c43)cc2C(F)(F)F)CC1 [Torin 1]
≤ 0.3 µM: all assays above

CC[C@@H](N)CNc1ccnc(-c2cc(-c3cnn(C)c3)ccc2O)n1
3 µM: WPMY1-ACTB-RAB5A
1 µM: all other assays above

Cc1cc(C)cc(C(=O)NOCCCCCC(=O)NO)c1
1 µM: HepG2-GM130-SQSTM1 | HepG2-TP53BP1-CLTA | WPMY1-ACTB-RAB5A
≤ 0.3 µM: all other assays above

CN1CCC(=C2c3ccccc3CC(=O)c3sccc32)CC1 [ketotifen]
3 µM: HepG2-TUBA1B-RELA
9 µM: all other assays above

Cc1c[nH]c2nccc(Oc3c(F)cc(Nc4cc(Cl)nc(N)n4)cc3F)c12
1 µM: WPMY1-TP53BP1-CLTA
≤ 0.3 µM: all other assays above

Cc1c(C(=O)N2CCOc3ccc(-c4ccc(N)nc4)cc3C2)ccc(S(C)(=O)=O)c1F
9 µM: HepG2-TP53BP1-CLTA | WPMY1-TUBA1B-RELA
3 µM: all other assays above

CN(C)c1ccc(C(=O)NCCCCCCC(=O)NO)cc1
1 µM: HepG2-GM130-SQSTM1 | HepG2-TP53BP1-CLTA | WPMY1-ACTB-RAB5A
≤ 0.3 µM: all other assays above

COc1ccccc1-c1c[nH]c2ncc(-c3cncc(C(=O)N(C)C)c3)cc12
3 µM: WPMY1-TUBA1B-RELA
≤ 0.3 µM: all other assays above

Cc1noc(C)c1-c1cc(O)cc(C(O)c2ccccc2)c1 (stereo not given)
1 µM: WPMY1-GM130-SQSTM1
3 µM: all other assays above

Nc1ccn([C@@H]2O[C@H](CO)[C@@H](O)[C@@H]2O)c(=O)n1 [cytarabine]
1 µM: WPMY1-CANX-COX4 | WPMY1-GM130-SQSTM1
≤ 0.3 µM: all other assays above

C[C@@H](N)[C@H]1CC[C@H](C(=O)Nc2ccncc2)CC1
3 µM: HepG2-ACTB-RAB5A | HepG2-TUBA1B-RELA
9 µM: WPMY1-TP53BP1-CLTA
1 µM: all other assays above

CCCCCCCCCCCCCCCC[n+]1ccn(Cc2ccccc2)c1C
3 µM: WPMY1-ACTB-RAB5A | WPMY1-GM130-SQSTM1 | WPMY1-TP53BP1-CLTA | WPMY1-TUBA1B-RELA
1 µM: all other assays above

C=CC(=O)Nc1cccc(CN2C(=O)N(c3c(Cl)c(OC)cc(OC)c3Cl)Cc3cnc(NCCCCN(CC)CC)nc32)c1 [FIIN 1 hydrochloride]
3 µM: HepG2-CANX-COX4
1 µM: WPMY1-CANX-COX4 | WPMY1-TUBA1B-RELA
≤ 0.3 µM: all other assays above
